The target in one assay is T1, Aspartate--tRNA(Asp/Asn) ligase (Mycobacterium tuberculosis (strain ATCC 25618 / H37Rv)) (UniProt P9WFW3). Further: in the data most compounds retested in dose-response had high values.
T1 sequence (whole entry): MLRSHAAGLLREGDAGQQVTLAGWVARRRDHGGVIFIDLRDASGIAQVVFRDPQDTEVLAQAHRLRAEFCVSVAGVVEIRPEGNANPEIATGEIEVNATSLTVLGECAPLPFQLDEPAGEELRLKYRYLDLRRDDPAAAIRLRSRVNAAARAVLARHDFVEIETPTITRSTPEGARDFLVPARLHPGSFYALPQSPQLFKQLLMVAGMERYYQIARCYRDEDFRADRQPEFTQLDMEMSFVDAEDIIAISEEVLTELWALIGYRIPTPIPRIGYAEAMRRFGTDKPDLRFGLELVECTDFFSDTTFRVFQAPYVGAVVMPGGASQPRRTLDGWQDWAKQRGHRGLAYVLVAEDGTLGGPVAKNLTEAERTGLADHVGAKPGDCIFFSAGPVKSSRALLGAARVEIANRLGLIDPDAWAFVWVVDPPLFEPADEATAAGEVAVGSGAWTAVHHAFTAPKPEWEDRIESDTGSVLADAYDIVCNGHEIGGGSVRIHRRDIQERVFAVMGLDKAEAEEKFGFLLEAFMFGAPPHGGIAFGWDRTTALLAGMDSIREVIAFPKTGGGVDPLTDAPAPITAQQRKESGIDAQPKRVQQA
The experiment in a line: Assay for Asp RNA synthetase-1 from Mycobacterium tuberculosis. The assay is classed as functional. The conditions noted are these: 30 µM. Also on record: scale not given: direction of the effect not stated beside the values.
In the case of `CCN(CC)C(=O)c1ccn(COc2cc(C)cc(C)c2)n1`, the Percent Effect was -7.43%.
On the same count and under the same terms, as for `O=C(Nc1cccc(CNCc2cccs2)c1)C1CCCC1`, the figure is 1.74%; as for `CNC(=O)[C@H]1C[C@@H]2CN(C(=O)c3ccco3)C[C@@H]2N1S(C)(=O)=O`, -2.01%; as for `O=C(c1cc(=O)[nH]c(=O)[nH]1)N1CCCCC1c1nc2cc(F)ccc2[nH]1` (stereo not given), -0.139%.
`CNC(=O)c1cc(S(=O)(=O)C(C)C)cs1`: the Percent Effect is -3.82%.
For `Cc1csc(N2CCN(C(=O)CCC(=O)c3ccc(C)s3)CC2)n1`, the Percent Effect was -2.27%.
For `Cc1nc(CN2CCN(C(=O)c3sccc3C3CC3)CC2)cs1`, the Percent Effect was -4.27%.
Turning to `Cc1cc(NC(=O)NCc2ccccc2OC(F)F)n(C)n1`, the Percent Effect was -5.2%.
For `Cc1oc(C)c(C(=O)NCc2ccccc2S(=O)(=O)N(C)C)c1C`, the Percent Effect is -6.28%.
Regarding `CCc1nnc2n1CCN(C(=O)COCCc1ccccc1)C2`, the Percent Effect came out at 3.29%.
`O=C(c1ccc(-n2cccn2)nc1)N1CCC(Nc2cccnn2)CC1`: the Percent Effect is -2.94%.
`C=Cn1ncc(CN2C[C@@H]3CCCN3C[C@H]2CCSC)c1C`: the Percent Effect amounted to 1.89%.
As to `Cc1ccc(CNC(=O)CN2CCN(CC(O)C3CC3)CC2)cc1` (stereo not given), the Percent Effect worked out at 1.21%.
Regarding `Cc1ccc(-n2nnc(C(=O)Nc3cc(C)nn3C)c2C2CC2)cc1`, the Percent Effect was -2.8%.
In the case of `CC(=O)NC1CCCN(C(=O)c2ccc(Br)cc2O)C1` (stereo not given), the Percent Effect was determined as 2.34%.
With `c1nc2c(c(-c3ccsc3)n1)CCN(Cc1ccoc1)CC2`, the Percent Effect was found to be 8.04%.
Still for that read-out and setting: as for `O=C(NCCc1ccc(Cl)s1)NCc1nnc2n1CCC2`, the figure is 2.25%; as for `CN(C(=O)c1ccccc1Cl)C1CCN(c2ccccn2)CC1`, 5.42%.
In the case of `O=C(CN1CCCC1Cn1cncn1)Nc1cccnc1` (stereo not given), the Percent Effect is 1.28%.
On the same count and under the same terms, as for `CCN(Cc1ccc2c(c1)OCCO2)S(=O)(=O)N(C)C(C)C`, the figure is -0.607%.

A further assay deals with Shiga toxin 2 (Escherichia coli O157:H7) (UniProt P09385+P09386). Description: E. coli 0.157:H7 Shiga Toxin SOP - stx2 screening assay. The class given is functional. Also on record: scale not given: direction of the effect not stated beside the values. The note with it: 30 µM.
Consider `Cc1cc(NC(=O)CN2CCc3nn(C)c(=O)cc3C2)on1`, for which the Percent Effect is -13.1%.
In the case of `Cc1cc(NC(=O)CN2CCCC2c2noc(C3CC3)n2)no1` (stereo not given), the Percent Effect is -26.9%.
On the same count and under the same terms, as for `O=C(O)CCc1cccc(C2CCCN2Cc2ccc(F)c(F)c2)n1` (stereo not given), the figure is 2.71%.
For `COC(=O)C1CCN(C(=O)CN2CCN(c3cccc(C)c3)CC2)CC1`, the Percent Effect is -48.5%.
Still for that read-out and setting: as for `O=C1N(CC2CC2)CCC12CCN(c1ncccn1)CC2`, the figure is -4.25%; as for `CCc1cnc(N2CCC(=O)N(CC3CC3)C(C(C)C)C2)nc1` (stereo not given), 2.92%.
For `CCOc1nnc(CNC2CCCN(c3ccc(C)nn3)C2)s1` (stereo not given), the Percent Effect stood at 19.6%.
Same read-out and setting: as for `O=C(c1ccc(F)cc1F)N1CC[C@H](O)[C@@H](N2CCOCC2)CC1`, the figure is -21.2%; as for `Cn1cccc1CNC(=O)CCCc1nnc2ccccn12`, -34.1%.
Turning to `CC(Cn1cccn1)NC(=O)Cc1cccs1` (stereo not given), the Percent Effect was -16.8%.
Consider `Cc1cccc(CN2C(=O)CO[C@@H]3CN(CCO)C[C@H]32)c1`, for which the Percent Effect is 2.07%.
For `CSCC[C@H](N)C(=O)NCc1cc2n(n1)CCCN(C(=O)C1CCC1)C2`, the Percent Effect was found to be 2.24%.
The same measure, in the same setting: as for `c1cnnc(N2CCCC(NCc3nnc(-c4ccco4)o3)C2)c1` (stereo not given), the figure is -79.7%; as for `N#Cc1ccc(F)c(CN2CCCC2Cn2cccn2)c1` (stereo not given), 1.36%.
In the case of `CCn1nc(C)c(CCNC(=O)C2CCCN(CC(N)=O)C2)c1C` (stereo not given), the Percent Effect amounted to 7.92%.
With `CS(=O)(=O)CCN1CCC2(CCCN(C3CCOCC3)C2=O)C1` (stereo not given), the Percent Effect was -11.9%.
As for `CC1CCCN(C(=O)c2csc(S(N)(=O)=O)c2)CC1` (stereo not given), the Percent Effect was -19.1%.
Take `Cc1ccc2c(c1)CN(C(=O)c1ccccc1F)C(CN(C)C)CO2` (stereo not given): the Percent Effect worked out at 3.26%.
Still for that read-out and setting: as for `Clc1cc(CN2CCCC2Cn2cncn2)c2ncccc2c1` (stereo not given), the figure is 6.1%; as for `CCc1ccc(OCC(O)CN2CCC(O)CC2)cc1` (stereo not given), 16.1%; as for `CCN(CC)C(=O)c1ccn(COc2cc(C)cc(C)c2)n1`, -39.1%.
The same measure, in the same setting: as for `O=C(Nc1cccc(CNCc2cccs2)c1)C1CCCC1`, the figure is 13%.
Regarding `CNC(=O)[C@H]1C[C@@H]2CN(C(=O)c3ccco3)C[C@@H]2N1S(C)(=O)=O`, the Percent Effect is -24.9%.
Take `O=C(c1cc(=O)[nH]c(=O)[nH]1)N1CCCCC1c1nc2cc(F)ccc2[nH]1` (stereo not given): the Percent Effect stood at 9.59%.
On to `CNC(=O)c1cc(S(=O)(=O)C(C)C)cs1`, for which the Percent Effect was -3.3%.
Take `Cc1csc(N2CCN(C(=O)CCC(=O)c3ccc(C)s3)CC2)n1`: the Percent Effect was 8.56%.
The same measure, in the same setting: as for `Cc1nc(CN2CCN(C(=O)c3sccc3C3CC3)CC2)cs1`, the figure is 13.6%; as for `Cc1cc(NC(=O)NCc2ccccc2OC(F)F)n(C)n1`, -10.5%.
On to `Cc1oc(C)c(C(=O)NCc2ccccc2S(=O)(=O)N(C)C)c1C`, for which the Percent Effect stood at 37.9%.
Regarding `CCc1nnc2n1CCN(C(=O)COCCc1ccccc1)C2`, the Percent Effect stood at 24.8%.
In the case of `O=C(c1ccc(-n2cccn2)nc1)N1CCC(Nc2cccnn2)CC1`, the Percent Effect was determined as 26.9%.
As for `C=Cn1ncc(CN2C[C@@H]3CCCN3C[C@H]2CCSC)c1C`, the Percent Effect was -18.3%.
For the compound `Cc1ccc(CNC(=O)CN2CCN(CC(O)C3CC3)CC2)cc1` (stereo not given), the Percent Effect is -15.5%.
On to `Cc1ccc(-n2nnc(C(=O)Nc3cc(C)nn3C)c2C2CC2)cc1`, for which the Percent Effect turned out to be 34.4%.
For the compound `CC(=O)NC1CCCN(C(=O)c2ccc(Br)cc2O)C1` (stereo not given), the Percent Effect is 19.3%.
With `c1nc2c(c(-c3ccsc3)n1)CCN(Cc1ccoc1)CC2`, the Percent Effect was -46%.
Turning to `O=C(NCCc1ccc(Cl)s1)NCc1nnc2n1CCC2`, the Percent Effect is 22.9%.
For the compound `CN(C(=O)c1ccccc1Cl)C1CCN(c2ccccn2)CC1`, the Percent Effect is 19.1%.
In the case of `O=C(CN1CCCC1Cn1cncn1)Nc1cccnc1` (stereo not given), the Percent Effect is 9.88%.
Take `CCN(Cc1ccc2c(c1)OCCO2)S(=O)(=O)N(C)C(C)C`: the Percent Effect came to 9.34%.

(Values after ChEMBL document CHEMBL3988442, “University of Dundee, Small-Polar-MMV Screening Library” (2021).)
